Measurements reported in PubChem BioAssay.
Records with an inconclusive call do not appear. Calls of active or inactive are those of the source.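 The calls were made as follows, unless noted: active = viability at or below 30% in both replicate assays; inconclusive = viability at or below 30% in just one of the two assays; inactive = the rest.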

Key:
[1] = reducers of endogenous Her2 protein level, primary screen, SKBR3 breast tumor cells, AlphaScreen, ATP viability (AID 461;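 active = Her2 level under about 52% in both replicate screens, with viability over 70% of control, limit read from the data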;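 as to Her2 level: lower value means less Her2 protein in the cells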;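 as to viability: percent of carrier control wells set as 100% viability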); conditions: 18-24 h, measured here: SKBR3 viability, ATP luminescence, at 10 µM
[2] = molecular target: Receptor tyrosine-protein kinase erbB-2 (Homo sapiens) (UniProt P04626); test: as above; conditions: 18-24 h, at 10 µM, stronger effect = lower value
Receptor tyrosine-protein kinase erbB-2 (Homo sapiens), sequence (P04626 whole entry, looked up): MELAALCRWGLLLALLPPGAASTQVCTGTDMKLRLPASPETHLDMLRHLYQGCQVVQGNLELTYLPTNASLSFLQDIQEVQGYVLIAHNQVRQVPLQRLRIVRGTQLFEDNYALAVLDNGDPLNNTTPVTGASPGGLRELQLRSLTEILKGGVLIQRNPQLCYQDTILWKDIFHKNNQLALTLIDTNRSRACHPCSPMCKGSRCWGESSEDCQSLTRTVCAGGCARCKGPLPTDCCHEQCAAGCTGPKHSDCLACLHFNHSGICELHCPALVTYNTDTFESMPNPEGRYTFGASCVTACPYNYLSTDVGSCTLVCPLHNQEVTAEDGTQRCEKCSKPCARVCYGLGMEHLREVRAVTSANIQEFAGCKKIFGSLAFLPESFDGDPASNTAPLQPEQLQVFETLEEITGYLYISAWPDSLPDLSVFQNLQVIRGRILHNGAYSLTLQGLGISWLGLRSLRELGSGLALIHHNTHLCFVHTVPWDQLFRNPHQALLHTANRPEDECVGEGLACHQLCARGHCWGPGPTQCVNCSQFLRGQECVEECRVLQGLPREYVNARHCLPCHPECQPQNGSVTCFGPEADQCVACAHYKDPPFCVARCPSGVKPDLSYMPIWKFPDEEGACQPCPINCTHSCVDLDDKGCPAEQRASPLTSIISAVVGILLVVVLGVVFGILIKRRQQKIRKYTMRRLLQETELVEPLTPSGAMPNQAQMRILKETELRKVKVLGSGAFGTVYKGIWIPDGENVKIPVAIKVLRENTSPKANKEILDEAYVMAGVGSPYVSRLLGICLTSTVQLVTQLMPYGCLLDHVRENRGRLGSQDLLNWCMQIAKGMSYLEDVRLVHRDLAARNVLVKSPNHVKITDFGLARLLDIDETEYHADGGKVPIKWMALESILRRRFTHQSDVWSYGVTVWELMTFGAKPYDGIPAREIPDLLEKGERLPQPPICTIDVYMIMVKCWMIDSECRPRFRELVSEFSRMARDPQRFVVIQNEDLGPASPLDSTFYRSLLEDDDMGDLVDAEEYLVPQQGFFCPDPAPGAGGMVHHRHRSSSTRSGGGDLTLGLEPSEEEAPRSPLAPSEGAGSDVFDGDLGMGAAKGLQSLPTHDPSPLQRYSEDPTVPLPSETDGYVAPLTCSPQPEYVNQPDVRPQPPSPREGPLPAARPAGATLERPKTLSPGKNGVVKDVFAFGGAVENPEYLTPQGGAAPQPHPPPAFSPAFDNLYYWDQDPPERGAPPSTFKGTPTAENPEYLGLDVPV

[3] = SK-BR-3 cell growth inhibitors, pilot screen, 24 h, human (AID 572;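 active = viability at or below 10% of carrier control in both of two separate runs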;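 also: compound exposure lasted between 18 and 24 h rather than exactly 24 h; 100% = carrier-treated control wells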); conditions: SK-BR-3 viability, CellTiter-Glo luminescence, at 10 µM, stronger effect = lower value
[4] = HUVEC growth inhibition – cell-based, human, primary screen (AID 575); conditions: HUVEC proliferation, CellTiter-Glo luminescence, 72 h; at 10 µM; stronger effect = lower value;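 also: 100% = median of untreated cell wells with 0.1% DMSO on each plate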
[5] = growth inhibitors of H69AR lung tumor, primary screen, human, duplicate replicates (AID 580;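 active = viability at or under a set limit in both replicates, limit being median viability minus 3 SD, cut at about 48% in these data, passing the limit was not always enough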;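 also: 100% = mean luminescence of untreated wells and 0% = no signal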); conditions: H69AR lung tumor cells viability, ATP luminescence, 72 h; at 10 µM; stronger effect = lower value
[6] = reversal of MRP1-mediated doxorubicin resistance, pilot screen, H69AR cells, doxorubicin co-treatment (AID 601;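 active = viability loss from added drug above about 55%, and viability with drug at most 40%, in both replicates, limit read from the data, passing the limit was not always enough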); conditions: CellTiter-Glo, 72 h, at 10 µM; for differential viability (reversal): stronger effect = higher value
[7] = 384-well plate pilot, post-Golgi transport modulator project, inhibition of yeast transport mutant growth (AID 636; in the data active = inhibition above about 31%); conditions: absorbance 615 nm, about 18 h, stronger effect = higher value
[8] = growth suppression of yeast trafficking mutant, preliminary HTS, modulators of trafficking downstream of Golgi apparatus project, 1536-format plate, OD 615 nm (AID 637; in the data active = inhibition above about 30%); conditions: yeast transport mutant growth, absorbance 615 nm, 18 h; stronger effect = higher value
[9] = OD615 S. cerevisiae growth inhibition, permissive medium, pilot counter-assay, permissive growth control for S. cerevisiae lifespan shortening project (AID 705;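 active = growth inhibition above 25% in both replicates, a cutoff set 3 SD above the mean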); conditions: OD615, 24 h, at 10 µM, stronger effect = higher value
[10] = Restrictive medium S. cerevisiae growth inhibition, OD615, pilot screen of yeast lifespan reduction project, restrictive growth control (AID 706;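 active = growth inhibition above a set limit, 3 SD over mean compound inhibition, in both replicates, cut at about 43% in these data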;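 also: modified DeaD lifespan yeast strain shifted to restrictive glucose medium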); conditions: OD615, 48 h, at 10 µM, stronger effect = higher value
[11] = viability gain of MRP-1-high H69AR cells under doxorubicin, pilot screen, MRP-1 activator project, CellTiter-Glo, duplicate (AID 807;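 active = viability increase at or above a cutoff of the median across tested compounds plus 3 SD, cut at about 8.5% in these data, passing the limit was not always enough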;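 also: compound pretreatment 18-22 h then 72 h combined with doxorubicin; 0% = doxorubicin alone and 100% = vehicle without doxorubicin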); conditions: H69AR viability with doxorubicin, CellTiter-Glo luminescence; at 10 µM; stronger effect = higher value
[12] = growth suppression of beta-catenin knockout HCT116, pilot screen, human colon tumor cells (AID 823;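 active = cell viability at or below a set limit in both duplicate runs, the limit being the all-compound median minus 4 SD, cut at about 23% in these data, passing the limit was not always enough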;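 also: 0% = wells killed by 20 µM Hyamine and 100% = untreated DMSO cell wells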); conditions: CellTiter-Glo, 60 h, at 10 µM, stronger effect = lower value
[13] = growth suppression of PTEN-deleted HCT116, pilot screen, cell-based, HCT116 clonal line, CellTiter-Glo (AID 824;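 active = viability at or below 27.92% in each of two runs, the all-compound median minus 4 SD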;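 also: 0% = 20 µM Hyamine control and 100% = vehicle cell control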); conditions: 60 h, at 10 µM, stronger effect = lower value
[14] = inhibitors of the yeast RAM network, pilot screen, dse1pr::URA3 reporter, 5-FOA selection (AID 869;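 active = inhibition over a set limit, the all-compound mean plus 3 SD, in both replicate runs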;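 also: 0% = DMSO wells with no growth and 100% = 10 µM 1-NA-PP1 with full growth; RAM network block rescues cells from 5-FOA so hits raise OD615 growth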); conditions: S. cerevisiae dse1pr::URA3 5-FOA growth, OD615, 2 d; at 10 µM; stronger effect = higher value; strain carries analog-sensitive mutant Cbk1 kinase
[15] = RAM signaling pathway blockade in yeast – S. cerevisiae, Pdr1DBD-CYC8 efflux-inhibited sensitized strain, primary screen (AID 1298;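 active = RAM network inhibition above 8.4% in each of two replicates, 3 SD over the compound average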;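 also: 0% = DMSO untreated cells without growth and 100% = 10 µM 1-NA-PP1 full growth; higher means more yeast growth rescued from 5-FOA killing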); conditions: S. cerevisiae cbk1-as DSE1-URA3 strain, 5-FOA growth OD615, 2 d; at 50 µM; stronger effect = higher value
[16] = H69AR cells + 2 uM doxorubicin, measured here: viability with 2 uM doxorubicin, stronger effect = lower value
[17] = H69AR cells, compound alone cytotoxicity

| SMILES | viability [1] | Her2 level [2] | viability [3] | viability [4] | viability [5] | differential viability (reversal) ([6]; H69AR cells + 2 uM doxorubicin) | viability [6, 16] | viability [6, 17] | inhibition [7] | inhibition [8] | growth inhibition [9] | growth inhibition [10] | viability increase [11] | viability [12] | viability [13] | inhibition [14] | RAM network inhibition [15] |
| --- | --- | --- | --- | --- | --- | --- | --- | --- | --- | --- | --- | --- | --- | --- | --- | --- | --- |
| O=C(NCc1ccc2c(c1)OCO2)C1CCCN(S(=O)(=O)c2cccc3cccnc23)C1 (stereo not given) | 95.5% | 85% (inactive) | 95.5% (inactive) | 70% (inactive) | 83.3% (inactive) | 5.17% (inactive) | 78.1% | 83.3% | -4.93% (inactive) | 4% (inactive) | -10.4% (inactive) | -10.5% (inactive) | -2.13% (inactive) | 84.9% (inactive) | 80.7% (inactive) | 0.32% (inactive) | 5.25% (inactive) |
| COc1ccc(N(CC(=O)Nc2ccc3c(c2)OCCO3)S(=O)(=O)c2cccnc2)cc1 | 91% | 108% (inactive) | 91% (inactive) | 104% (inactive) | 92.5% (inactive) | 4.99% (inactive) | 87.5% | 92.5% | -5.13% (inactive) | -3.83% (inactive) | -10.3% (inactive) | 0.75% (inactive) | -2.05% (inactive) | 102% (inactive) | 99.7% (inactive) | 1.63% (inactive) | 4.76% (inactive) |
| COC(=O)C(C)Sc1nc2c(c(=O)n1-c1ccccc1)SCC2 (stereo not given) | 102% | 77.5% (inactive) | 102% (inactive) | 84.3% (inactive) | 94.9% (inactive) | -12.1% (inactive) | 107% | 94.9% | -6.99% (inactive) | -4.44% (inactive) | -12.1% (inactive) | -4.13% (inactive) | -1.78% (inactive) | 87.1% (inactive) | 90.8% (inactive) | 1.94% (inactive) | 4.56% (inactive) |
| CCN(CC)c1ccc(NC(=O)c2nc3nc(C)cc(C(F)F)n3n2)cc1 | 122% | 102% (inactive) | 122% (inactive) | 81.6% (inactive) | 84.4% (inactive) | 6.97% (inactive) | 77.4% | 84.4% | -3.6% (inactive) | 6.72% (inactive) | -8.26% (inactive) | -10.5% (inactive) | 0.23% (inactive) | 95.2% (inactive) | 88% (inactive) | 0.83% (inactive) | 1.16% (inactive) |
| Cc1cc2cc(CCNC(=O)CC(C)C)c(=O)[nH]c2cc1C | 102% | 128% (inactive) | 102% (inactive) | 93.3% (inactive) | 90.2% (inactive) | 0.865% (inactive) | 89.4% | 90.2% | -3.73% (inactive) | 5% (inactive) | -7.38% (inactive) | -5.57% (inactive) | -0.47% (inactive) | 104% (inactive) | 97.7% (inactive) | 0.365% (inactive) | 0.73% (inactive) |
